Records with an inconclusive call do not appear. Active and inactive are the calls of the source. Rule for the calls: active = hit-call score of the fitted dose curve at least 0.9, where 1 is the maximum; inconclusive = response in the unintended direction; inactive = score below 0.9.
Columns and labels:
[1] = molecular target: guinea pig Leukotriene D4 Receptor (LTD4), CYSLTR1 (gene 100135514) (UniProt Q2NNR5); assay: NVS_GPCR_gLTD4: NovaScreen (NVS) G Protein-Coupled Receptor Assay for guinea pig Leukotriene D4 Receptor (LTD4) (AID 2283248)
guinea pig Leukotriene D4 Receptor (LTD4), CYSLTR1 (gene 100135514), sequence (Q2NNR5 whole entry, looked up): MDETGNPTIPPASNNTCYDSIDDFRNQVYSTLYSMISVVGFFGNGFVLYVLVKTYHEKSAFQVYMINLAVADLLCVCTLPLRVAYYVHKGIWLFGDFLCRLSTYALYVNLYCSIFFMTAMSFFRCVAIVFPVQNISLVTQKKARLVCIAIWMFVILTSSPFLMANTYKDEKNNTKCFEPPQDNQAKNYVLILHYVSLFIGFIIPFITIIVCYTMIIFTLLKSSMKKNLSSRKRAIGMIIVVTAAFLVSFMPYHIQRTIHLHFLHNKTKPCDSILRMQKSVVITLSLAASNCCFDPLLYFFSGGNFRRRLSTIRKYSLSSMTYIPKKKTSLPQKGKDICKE
Method in brief: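 Radioligand displacement on guinea pig lung membranes, 1 h incubation, filtration and scintillation counting; DMSO as negative control. Duplicate 25 uM primary screen, then singleton concentration-response up to 50 uM.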

[2] = molecular target: human Beta-secretase (BACE), BACE1 (gene 23621) (UniProt P56817); assay: NVS_ENZ_hBACE: NovaScreen (NVS) Enzymatic Assay for human Beta-secretase (BACE) (AID 2283140);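 note: hits are inhibitors that reduce fluorescent substrate signal versus DMSO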
human Beta-secretase (BACE), BACE1 (gene 23621), sequence (P56817 whole entry, looked up): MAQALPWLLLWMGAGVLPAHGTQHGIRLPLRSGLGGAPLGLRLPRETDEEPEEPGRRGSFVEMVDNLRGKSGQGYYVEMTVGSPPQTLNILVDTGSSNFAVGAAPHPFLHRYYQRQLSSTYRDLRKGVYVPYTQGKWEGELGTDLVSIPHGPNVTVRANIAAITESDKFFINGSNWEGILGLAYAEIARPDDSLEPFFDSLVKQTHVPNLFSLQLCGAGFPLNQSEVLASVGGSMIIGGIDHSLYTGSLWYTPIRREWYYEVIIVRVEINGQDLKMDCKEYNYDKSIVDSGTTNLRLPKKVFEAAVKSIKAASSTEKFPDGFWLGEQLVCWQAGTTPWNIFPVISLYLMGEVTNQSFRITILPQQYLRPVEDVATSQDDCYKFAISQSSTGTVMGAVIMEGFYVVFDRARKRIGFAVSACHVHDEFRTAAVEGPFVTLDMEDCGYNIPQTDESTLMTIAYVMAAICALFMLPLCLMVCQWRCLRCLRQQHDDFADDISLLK
Method in brief: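 Compounds were first tested in duplicate at 25 uM, then actives in concentration series, against recombinant BACE1 from SF9 cells. Enzyme activity was measured by fluorescence intensity 1 hour after dosing, with DMSO as negative control.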

[3] = molecular target: human Ephrin type-A Receptor 1 (EphA1), EPHA1 (gene 2041) (UniProt P21709); assay: NVS_ENZ_hEphA1: NovaScreen (NVS) Enzymatic Assay for human Ephrin type-A Receptor 1 (EphA1) (AID 2283158);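 note: activity is signal loss versus DMSO meaning EphA1 kinase inhibition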
human Ephrin type-A Receptor 1 (EphA1), EPHA1 (gene 2041), sequence (P21709 whole entry, looked up): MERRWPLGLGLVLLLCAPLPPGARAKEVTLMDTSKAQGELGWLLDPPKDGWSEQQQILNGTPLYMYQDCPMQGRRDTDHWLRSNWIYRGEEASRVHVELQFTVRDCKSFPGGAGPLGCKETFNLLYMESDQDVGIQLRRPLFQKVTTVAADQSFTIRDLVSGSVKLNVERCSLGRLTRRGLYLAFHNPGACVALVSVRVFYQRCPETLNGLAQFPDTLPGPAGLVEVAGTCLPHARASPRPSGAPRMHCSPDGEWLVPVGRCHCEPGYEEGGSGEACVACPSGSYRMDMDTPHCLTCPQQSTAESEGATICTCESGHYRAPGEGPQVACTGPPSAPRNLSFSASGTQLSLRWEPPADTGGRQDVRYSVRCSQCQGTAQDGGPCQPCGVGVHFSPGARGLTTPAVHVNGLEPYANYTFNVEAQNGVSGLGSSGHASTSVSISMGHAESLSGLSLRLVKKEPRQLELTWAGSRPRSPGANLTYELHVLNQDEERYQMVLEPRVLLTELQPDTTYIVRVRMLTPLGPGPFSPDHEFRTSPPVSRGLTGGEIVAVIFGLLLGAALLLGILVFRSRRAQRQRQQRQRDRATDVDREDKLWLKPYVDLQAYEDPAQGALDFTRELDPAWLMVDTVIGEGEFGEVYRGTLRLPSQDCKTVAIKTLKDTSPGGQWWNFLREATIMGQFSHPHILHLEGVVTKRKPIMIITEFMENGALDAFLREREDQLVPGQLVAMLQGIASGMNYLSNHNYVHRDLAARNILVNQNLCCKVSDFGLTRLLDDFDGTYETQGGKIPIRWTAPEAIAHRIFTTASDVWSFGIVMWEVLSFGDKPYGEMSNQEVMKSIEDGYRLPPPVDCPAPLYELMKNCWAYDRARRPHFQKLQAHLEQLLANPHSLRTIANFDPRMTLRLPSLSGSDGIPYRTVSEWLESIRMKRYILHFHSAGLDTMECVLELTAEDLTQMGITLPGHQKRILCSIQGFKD
Method in brief: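 Here the EphA1 protein is recombinant and the substrate fluorescent, with electrophoretic separation before fluorescence detection at 1 hour. Signal loss against DMSO defines activity; plate controls included; follow-up concentration series reach 50 uM.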

[4] = molecular target: human Matrix Metalloproteinase-9 (MMP9), MMP9 (gene 4318) (UniProt P14780); assay: NVS_ENZ_hMMP9: NovaScreen (NVS) Enzymatic Assay for human Matrix Metalloproteinase-9 (MMP9) (AID 2283190);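 note: cell-free recombinant MMP9 protease activity read by fluorescent substrate signal; active means inhibition seen as loss of fluorescence signal versus DMSO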
human Matrix Metalloproteinase-9 (MMP9), MMP9 (gene 4318), sequence (P14780 whole entry, looked up): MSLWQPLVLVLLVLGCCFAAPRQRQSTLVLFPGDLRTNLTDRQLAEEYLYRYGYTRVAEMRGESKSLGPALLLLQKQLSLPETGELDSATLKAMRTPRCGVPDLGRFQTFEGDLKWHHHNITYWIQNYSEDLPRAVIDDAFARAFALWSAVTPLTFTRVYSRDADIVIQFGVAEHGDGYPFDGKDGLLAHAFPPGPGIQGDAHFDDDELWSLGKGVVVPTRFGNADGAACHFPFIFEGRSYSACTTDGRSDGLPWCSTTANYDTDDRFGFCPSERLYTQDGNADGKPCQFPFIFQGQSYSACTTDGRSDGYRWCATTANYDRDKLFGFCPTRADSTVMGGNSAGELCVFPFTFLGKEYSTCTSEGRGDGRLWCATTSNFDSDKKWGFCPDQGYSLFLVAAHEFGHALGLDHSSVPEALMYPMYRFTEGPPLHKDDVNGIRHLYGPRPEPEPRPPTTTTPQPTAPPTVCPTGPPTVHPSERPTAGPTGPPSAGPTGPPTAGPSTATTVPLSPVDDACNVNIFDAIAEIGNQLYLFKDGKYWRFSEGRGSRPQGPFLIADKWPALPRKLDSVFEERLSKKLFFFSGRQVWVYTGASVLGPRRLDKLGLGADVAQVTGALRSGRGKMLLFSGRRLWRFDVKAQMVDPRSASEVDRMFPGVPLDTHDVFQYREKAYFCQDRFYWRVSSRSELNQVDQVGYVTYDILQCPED
Experimental: NVS_ENZ_hMMP9 is a biochemical, single-readout assay that uses extracted gene-proteins in a cell-free assay. Measurements were taken 1 hour after chemical dosing in a 96-well plate.NVS_ENZ_hMMP9 is one of one assay component(s) measured or calculated from the NVS_ENZ_hMMP9 assay. It is designed to make measurements of enzyme activity, a form of enzyme reporter, as detected with fluorescence intensity signals by Fluorescence technology.Data from the assay component NVS_ENZ_hMMP9 was analyzed into 1 assay endpoint. This assay endpoint, NVS_ENZ_hMMP9, was analyzed in the positive analysis fitting direction relative to DMSO as the negative control and baseline of activity. Using a type of enzyme reporter, loss-of-signal activity can be used to understand changes in the enzymatic activity as they relate to the gene MMP9. Furthermore, this assay endpoint can be referred to as a primary readout, because this assay has produced multiple assay endpoints where this one serves a enzymatic activity function. To generalize the intended target to other relatable targets, this assay endpoint is annotated to the protease intended target family, where the subfamily is matrix metalloproteinase.
Binding assays used specific radioligands (tritiated, iodinated) with non-radioactive competitive displacement ligands in agonist or antagonist protocols (as indicated) and various reference compounds and inhibitors to titrate specific binding to receptors and transporters. Most enzyme assays (CYPs, kinases, phosphatases, proteases, HDACs) used recombinant protein and specific substrates (fluorescence mostly, some colorimetric and radioactive) and inhibitors, followed by a biochemical separation of substrate and product. All assays for the biochemical HTS were initially run in duplicate at a single concentration (10 uM for CYP450 assays and 25 uM for all others). […] Each assay was run with positive and negative controls, and concurrent controls on every plate. The follow-up (secondary) screen tested active chemical-pairs in concentration series, as well as a few additional assays not tested in the primary screen, some selected negative inactives, and several cases re-run in the concentration series for confirmatory purposes.

[5] = molecular target: human Phosphodiesterase 10 (PDE10), PDE10A (gene 10846) (UniProt Q9Y233); assay: NVS_ENZ_hPDE10: NovaScreen (NVS) Enzymatic Assay for human Phosphodiesterase 10 (PDE10) (AID 2283195)
human Phosphodiesterase 10 (PDE10), PDE10A (gene 10846), sequence (Q9Y233 whole entry, looked up): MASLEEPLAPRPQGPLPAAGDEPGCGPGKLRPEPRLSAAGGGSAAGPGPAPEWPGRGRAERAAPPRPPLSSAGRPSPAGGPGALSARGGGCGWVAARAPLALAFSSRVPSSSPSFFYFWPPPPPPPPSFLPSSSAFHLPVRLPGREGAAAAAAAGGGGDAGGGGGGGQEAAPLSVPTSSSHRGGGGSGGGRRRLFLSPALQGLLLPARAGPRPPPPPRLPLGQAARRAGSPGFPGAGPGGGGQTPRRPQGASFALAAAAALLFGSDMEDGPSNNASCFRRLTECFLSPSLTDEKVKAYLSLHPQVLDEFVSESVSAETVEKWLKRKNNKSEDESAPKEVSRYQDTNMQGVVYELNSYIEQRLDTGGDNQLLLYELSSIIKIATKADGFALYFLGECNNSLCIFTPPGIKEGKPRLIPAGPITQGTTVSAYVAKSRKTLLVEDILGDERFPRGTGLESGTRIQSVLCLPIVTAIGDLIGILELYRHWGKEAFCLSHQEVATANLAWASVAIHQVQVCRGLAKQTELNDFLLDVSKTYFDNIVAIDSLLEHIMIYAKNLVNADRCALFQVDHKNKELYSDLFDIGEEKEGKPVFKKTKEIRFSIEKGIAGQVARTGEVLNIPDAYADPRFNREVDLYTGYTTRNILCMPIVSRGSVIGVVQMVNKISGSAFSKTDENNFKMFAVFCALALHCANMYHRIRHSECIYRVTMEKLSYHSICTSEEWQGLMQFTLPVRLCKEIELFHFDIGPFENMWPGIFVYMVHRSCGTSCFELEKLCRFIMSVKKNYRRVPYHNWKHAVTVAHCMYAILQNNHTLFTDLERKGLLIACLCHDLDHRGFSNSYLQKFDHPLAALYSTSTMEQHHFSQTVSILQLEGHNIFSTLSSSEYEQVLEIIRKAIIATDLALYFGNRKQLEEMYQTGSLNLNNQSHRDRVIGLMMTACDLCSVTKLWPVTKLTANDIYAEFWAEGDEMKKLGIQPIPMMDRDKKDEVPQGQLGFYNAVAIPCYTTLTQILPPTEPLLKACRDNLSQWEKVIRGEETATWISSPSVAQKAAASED
Method in brief: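 PDE10A, cell-free; 1 h incubation; fluorescence intensity + electrophoretic mobility shift separating substrate/product; DMSO = baseline; 25 uM duplicate primary, CRC up to 50 uM.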

[6] = molecular target: Cytochrome P450 2C19 (Homo sapiens) (UniProt P33261); assay: NVS_ADME_hCYP2C19: NovaScreen (NVS) CYP450-related Enzyme Activity (ADME) Assay for human CYP2C19 (AID 2283113);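 note: potency for inhibition seen as loss of fluorescent signal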
Method in brief: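 Biochemical CYP2C19 inhibition screen: insect-cell recombinant protein plus fluorescent substrate, 1 h, fluorescence intensity. Acetonitrile defined baseline activity. Single 10 uM concentration in duplicate, with concentration-response follow-up for actives.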

[7] = molecular target: human Dual Specificity Protein Phosphatase 3 (DUSP3), DUSP3 (gene 1845) (UniProt P51452); assay: NVS_ENZ_hDUSP3: NovaScreen (NVS) Enzymatic Assay for human Dual Specificity Protein Phosphatase 3 (DUSP3) (AID 2283152);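 note: phosphatase activity of recombinant human DUSP3 on a fluorogenic substrate without cells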
human Dual Specificity Protein Phosphatase 3 (DUSP3), DUSP3 (gene 1845), sequence (P51452 whole entry, looked up): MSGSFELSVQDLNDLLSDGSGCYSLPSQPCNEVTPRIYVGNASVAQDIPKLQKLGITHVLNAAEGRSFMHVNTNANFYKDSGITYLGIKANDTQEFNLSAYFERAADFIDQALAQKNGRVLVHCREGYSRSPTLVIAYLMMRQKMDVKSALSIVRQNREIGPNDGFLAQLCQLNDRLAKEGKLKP
Method in brief: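 Cell-free assay with recombinant human DUSP3 and fluorogenic substrate, read by fluorescence intensity. Primary screen ran duplicate at 25 uM; actives followed up in concentration series; loss of signal versus DMSO scored.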

[8] = molecular target: human Phosphoinositide 3-kinase alpha (PI3Ka), PIK3CA (gene 5290) (UniProt P42336); assay: NVS_ENZ_hPI3Ka: NovaScreen (NVS) Enzymatic Assay for human Phosphoinositide 3-kinase alpha (PI3Ka) (AID 2283196)
human Phosphoinositide 3-kinase alpha (PI3Ka), PIK3CA (gene 5290), sequence (P42336 whole entry, looked up): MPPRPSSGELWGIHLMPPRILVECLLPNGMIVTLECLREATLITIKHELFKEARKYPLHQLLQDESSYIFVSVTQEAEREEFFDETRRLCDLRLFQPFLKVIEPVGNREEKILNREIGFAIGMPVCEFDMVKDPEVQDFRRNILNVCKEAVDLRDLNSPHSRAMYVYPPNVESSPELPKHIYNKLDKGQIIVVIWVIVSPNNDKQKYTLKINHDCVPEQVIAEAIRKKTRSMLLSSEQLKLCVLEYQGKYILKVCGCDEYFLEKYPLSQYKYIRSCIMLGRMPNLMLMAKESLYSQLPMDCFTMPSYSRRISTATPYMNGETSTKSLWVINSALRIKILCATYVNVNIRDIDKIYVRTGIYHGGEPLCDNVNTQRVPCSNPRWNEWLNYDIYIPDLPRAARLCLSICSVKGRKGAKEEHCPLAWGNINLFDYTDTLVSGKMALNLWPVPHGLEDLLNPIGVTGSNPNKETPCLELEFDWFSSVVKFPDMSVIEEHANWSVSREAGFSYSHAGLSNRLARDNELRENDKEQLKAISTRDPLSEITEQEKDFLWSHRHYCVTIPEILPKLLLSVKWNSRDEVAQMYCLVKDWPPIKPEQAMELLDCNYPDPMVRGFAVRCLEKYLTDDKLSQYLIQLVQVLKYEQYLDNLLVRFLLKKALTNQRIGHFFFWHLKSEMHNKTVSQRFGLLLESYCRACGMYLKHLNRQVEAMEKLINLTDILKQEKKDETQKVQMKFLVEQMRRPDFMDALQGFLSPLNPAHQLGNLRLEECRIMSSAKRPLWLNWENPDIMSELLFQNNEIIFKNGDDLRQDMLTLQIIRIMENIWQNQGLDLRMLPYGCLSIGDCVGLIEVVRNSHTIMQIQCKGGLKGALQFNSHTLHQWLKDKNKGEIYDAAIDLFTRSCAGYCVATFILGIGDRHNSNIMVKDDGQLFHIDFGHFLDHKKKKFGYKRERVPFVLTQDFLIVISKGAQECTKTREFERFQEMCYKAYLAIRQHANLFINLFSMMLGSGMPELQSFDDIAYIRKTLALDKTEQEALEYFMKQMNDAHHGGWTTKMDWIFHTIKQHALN
Method in brief: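 Fluorescence/mobility-shift readout of substrate conversion by recombinant enzyme, 1 h post-dosing. Primary screen in duplicate at 25 uM; actives (e.g. ≥30% inhibition) retested in singleton concentration-response, top concentration 50 uM.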

[9] = molecular target: human Vascular Endothelial Growth Factor Receptor 1 (VEGFR1), FLT1 (gene 2321) (UniProt P17948); assay: NVS_ENZ_hVEGFR1: NovaScreen (NVS) Enzymatic Assay for human Vascular Endothelial Growth Factor Receptor 1 (VEGFR1) (AID 2283226)
Method in brief: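 Cell-free assay of recombinant human VEGFR1 kinase with substrate, measured 1 h after dosing; fluorescence with electrophoretic mobility-shift separation of substrate and product, referenced to DMSO; primary screen at 25 uM in duplicate, actives then run in concentration series.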

[10] = molecular target: human Caspase 5 (CASP5), CASP5 (gene 838) (UniProt P51878); assay: NVS_ENZ_hCASP5: NovaScreen (NVS) Enzymatic Assay for human Caspase 5 (CASP5) (AID 2283137)
Method in brief: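 E. coli-derived enzyme, cell-free, 2 h incubation, fluorescence intensity. 25 uM duplicate single-point; hits → concentration series to 50 uM. DMSO baseline, positive/negative controls on every plate.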

c1ccc(-c2ccccc2-c2ccccc2)cc1
outcome [1]: inactive

CCc1ccc(C(c2ccc(CC)cc2)C(Cl)Cl)cc1
AC50 [2]: 3.11 µM (active) | outcome [3]: inactive | outcome [4]: inactive | AC50 [5]: 14.1 µM (active)

CCCCOCCOCCOC(=O)CCCCC(=O)OCCOCCOCCCC
AC50 [6]: 5 µM (active)

CCN(CC)c1ccc2c(C)cc(=O)oc2c1
AC50 [2]: 36.4 µM (active) | outcome [3]: inactive | outcome [5]: inactive

CCCCCCCCCCCCCCCC[N+](C)(C)Cc1ccccc1
AC50 [6]: 5 µM (active) | AC50 [2]: 6.34 µM (active) | AC50 [7]: 4.22 µM (active) | outcome [3]: inactive | outcome [4]: inactive | outcome [8]: inactive | outcome [9]: inactive

Oc1ccc(Nc2ccccc2)cc1
AC50 [6]: 2.86 µM (active) | AC50 [10]: 8.26 µM (active) | AC50 [4]: 9.97 µM (active) | outcome [8]: inactive

CCCCNc1ccccc1
AC50 [4]: 4.99 µM (active) | outcome [1]: inactive

CC(=O)Nc1ccc(N=Nc2cc(C)ccc2O)cc1
AC50 [6]: 0.00307 µM (active) | outcome [5]: inactive

CC(C)=CCCC(C)CCOC(=O)C(C)C (stereo not drawn)
outcome [5]: inactive

CCCCCC=O
AC50 [4]: 1.86 µM (active)

C#C[C@]1(O)CC[C@H]2[C@@H]3CCc4cc(OC)ccc4[C@H]3CC[C@@]21C
AC50 [6]: 6.84 µM (active)

CO[Si](OC)(c1ccccc1)c1ccccc1
outcome [5]: inactive

From PubChem BioAssay (EPA / NIEHS)
